These results are taken from PubChem BioAssay (NCATS).

Structures are written as SMILES. Records with an inconclusive call do not appear. Activity calls are given as the source filed them. Calls follow the shape of the dose curve; as a rule, active = well fitted cell-killing curve with a large enough effect; inconclusive = small, poorly fitted or top-dose-only effect; inactive = flat fitted curve, though single readings scatter.
Potency is read from the fitted curve at half-maximal effect.

A short description of the test: Cell Viability - Renal Proximal Tubule (AID 545). Also: nearly all actives have a fitted effect of over 40% in size.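 As to activity change, negative = cytotoxicity: 0% = DMSO only and -100% = 100 µM tamoxifen.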 To be noted: renal proximal tubule cells viability, primary cells of rat origin; activity change, negative = cytotoxicity: at 91.7 µM (top of the series). An excerpt: NIH Chemical Genomics Center [NCGC]
NIH Molecular Libraries Screening Centers Network [MLSCN]
National Institutes of Environmental Health Sciences [NIEHS]
National Toxicology Program [NTP]
We have developed a 1536-well cell-based assay for quantitative high throughput screening (qHTS) against a number of cell lines to determine in vitro cytotoxicity of small molecules. This particular assay uses the renal proximal tubule cells which are derived from normal kidney cells freshly isolated from rat.
NCGC Assay Protocol Summary:
The CellTiter-Glo luminescent cell viability assay (Promega) is a homogeneous method to measure the number of viable cells in culture. The end point readout of this assay is based on quantitation of intracellular ATP, an indicator of metabolic activity, using the luciferase reaction. Luciferase catalyzes the oxidation of beetle Luciferin to oxyluciferin and light in the presence of ATP. The luminescent signal is proportional to amount of ATP present.
Using the CellTiter-Glo luminescent cell viability assay, the amount of cellular ATP was measured in the renal proximal tubule cells with complete culture medium following compound treatment for 40 hours. The assay was performed in opaque white Kalypsys 1536-well plates. In the screen, tamoxifen and doxorubicin were used as positive controls. Library compounds were measured for their ability to cause acute toxicity in the cell line, as reflected by a decrease in intracellular ATP levels, in a concentration-dependent manner. […] AC50 values were determined from concentration-response data modeled with the standard Hill equation.
qHTS protocol for CellTiter Glo renal proximal tubule cell assay
[Step] [Parameter] [Value] [Description]
1. Reagent; 5 uL; 1000 renal proximal tubule cells/well
2. Time; 5 hr; 37 °C incubation
4. Controls; 23 nL; Tamoxifen 0.34 uM to 100 uM & Doxorubicin 0.02 nM to 100 uM
5. Time; 40 hr; 37 °C incubation
6. Reagent; 5 uL; CellTiter Glo reagent
7. Time; 20 min; Room Temperature
8. Detection; Luminescence; Viewlux plate reader
Keywords: cell viability, cytotoxicity, renal proximal tubule cells, luminescence, NTPHTS, NTPHTS_NCGC, NIEHS, EPA, DSSTox, MLSMR, MLSCN, NIH Roadmap, qHTS, NCGC
Regarding `CCCCOCCOCCOCc1cc2c(cc1CCC)OCO2`, the activity change, negative = cytotoxicity was -1.35% (inactive).
`O=c1[nH]c(=O)n([C@H]2C[C@H](O)[C@@H](CO)O2)cc1Br`: the activity change, negative = cytotoxicity was -3.47% (inactive).
Same read-out and setting: in the case of `NC(=O)N1c2ccccc2C=Cc2ccccc21` it was 2.97% (inactive).
On the same count and under the same terms, in the case of `CCCCNC(=O)NS(=O)(=O)c1ccc(C)cc1` it was -6.67% (inactive); in that of `Nc1nc(N)c2nc(-c3ccccc3)c(N)nc2n1`, -93% (active).
With `COc1ccc(CN(CCN(C)C)c2ccccn2)cc1`, the activity change, negative = cytotoxicity is 7.61% (inactive).
Still for that read-out and setting: as for `CN=C(NC#N)NCCSCc1nc[nH]c1C`, the figure is -10.6% (inactive); as for `COC(=O)[C@H]1[C@H]2C[C@@H]3c4[nH]c5cc(OC)ccc5c4CCN3C[C@H]2C[C@@H](OC(=O)c2cc(OC)c(OC)c(OC)c2)[C@@H]1OC`, -101% (active).
In the case of `NC(=Nc1ccccc1)Nc1ccccc1`, the activity change, negative = cytotoxicity is -3.07% (inactive).
The same measure, in the same setting: in the case of `COc1cc(Cc2cnc(N)nc2N)cc(OC)c1OC` it was -5.57% (inactive).
In the case of `Nc1ncn([C@@H]2O[C@H](CO)[C@@H](O)[C@H]2O)c(=O)n1`, the Potency was 15.8 µM (active).
